GLP-1R inv ag: qHTS of GLP-1 Receptor Inverse Agonists (Inhibition Mode). Glucagon-like peptide 1 receptor (Homo sapiens), P43220. HEK293 GLP-1R CRE-luciferase, luminescence, 24 h; GLP-1R form is constitutively active. Potency, µM (doses to about 38.3 µM), without a hit: at the top dose activity change, negative = inhibition, most hits filed as inhibitors. hit rate 1.6% among 410,000. AID 624417, 2012; further: on the % scale 0 is the no-effect control and ±100 the full control effect; nearly all actives have a fitted effect of over 55% in size
Target sequence (P43220 whole entry, looked up): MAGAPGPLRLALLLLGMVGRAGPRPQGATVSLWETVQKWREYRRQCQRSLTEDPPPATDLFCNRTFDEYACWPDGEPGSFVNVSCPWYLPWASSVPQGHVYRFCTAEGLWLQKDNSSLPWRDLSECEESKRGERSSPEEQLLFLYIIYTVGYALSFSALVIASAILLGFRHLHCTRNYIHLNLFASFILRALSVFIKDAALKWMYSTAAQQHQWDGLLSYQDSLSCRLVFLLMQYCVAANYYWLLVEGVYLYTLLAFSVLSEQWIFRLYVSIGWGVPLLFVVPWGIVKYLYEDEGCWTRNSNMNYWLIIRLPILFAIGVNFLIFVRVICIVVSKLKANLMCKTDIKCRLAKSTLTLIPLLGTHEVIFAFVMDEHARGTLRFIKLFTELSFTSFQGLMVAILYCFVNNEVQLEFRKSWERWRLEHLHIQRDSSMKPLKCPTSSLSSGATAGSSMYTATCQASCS
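Inverse agonism was detected as reduced cAMP-driven luciferase luminescence after 24 h compound treatment. The cells were HEK293 clones expressing constitutively active human GLP-1R with the reporter. Reporter-only and GPR119 cell lines served as counterscreen controls.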
GLP-1R agonist: qHTS of GLP-1 Receptor Agonists; HEK293 GLP-1R CRE-luciferase, luminescence, 4-6 h; cells express a hypersensitive GLP-1R form; Potency, µM (doses to about 45.6 µM), inactives show top-dose activation, usual class: activators; hit rate 0.007% among 380,000; further: % of control where 0% means no effect
TGFb inhibitor: qHTS for Inhibitors of TGF-b | HepG2 CAGA-GFP TGF-b/SMAD3 reporter, GFP fluorescence, 18 h; TGF-beta stimulated, 500 pg/mL final | hit rate 1.2% among 410,000 | Potency, µM (top dose mostly 46.1 µM), for inactives: at the top dose activity, negative = inhibition, most hits filed as inhibitors; further: on the % scale 0 is the no-effect control and ±100 the full control effect; nearly all actives have a fitted effect of over 65% in size
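First, reporter cells (HEPG2 CAGA-GFP) rested 2 h at 37 degrees C. Next, compounds were pinned in and TGF-beta added to 500 pg/mL final. After 18 h, GFP was imaged per cell and summed per well.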
S2 tox: Viability Counterscreen for Primary qHTS for Inhibitors of ATXN expression; S2 cells (HEK-293 line with an ATXN2-luciferase reporter) viability, CellTiter-Fluor protease fluorescence, 24 h; Potency, µM (doses to about 56.7 µM), actives largely listed as cytotoxic; hit rate 0.49% among 400,000; AID 651635, 2014; further: nearly all actives have a fitted effect of over 40% in size
ATXN2 expr inh: Primary qHTS for Inhibitors of ATXN expression; hit rate 0.72% among 360,000; Potency, µM (top dose mostly 57 µM), for inactives: top-dose activity change, negative = inhibition, hits mostly inhibitors; AID 1745845, 2022; HEK-293 ATXN2-luciferase reporter, luminescence, 24 h; further: on the % scale 0 is the no-effect control and ±100 the full control effect; nearly all actives have a fitted effect of over 55% in size
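ATXN2-luciferase reporter cells (luciferase flanked by upstream and downstream ATXN2 gene portions) were treated 24 h at 37 °C with compounds at up to 57 uM. SteadyGlo luminescence gave expression; GF-AFC fluorescence gave viability.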
HepG2 tox: qHTS for Inhibitors of TGF-b: Cytotox Counterscreen; HepG2 CAGA-GFP viability, ATP luminescence, 18 h; Potency, µM (highest dose often 46.1 µM), inactives show top-dose activity change, negative = cytotoxicity, hits mostly cytotoxic; hit rate 0.76% among 410,000; AID 588856, 2011
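CellTiter-Glo luminescence gave cytotoxicity after 18 hours at 37 degrees C. The cells were HepG2 CAGA-GFP in 1% FBS DMEM, stimulated with 500 pg/mL TGF-beta after compound addition. %Activity was normalised to no-cell wells (complete cell-killing) and DMSO (no toxicity), and curves were fitted and classified.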
* marks the source's active call; other numbers are inactive results; i = inactive; ? = inconclusive; . = not tested or not shown. This is a sample that favours compounds with a hit; in the whole collection about 3.7% have one here. The call rests on the fitted dose curve; in most records, active means well fitted curve in the direction sought with a large enough effect; inconclusive means small, poorly fitted or top-dose-only effect, or another doubt; inactive means no such curve, though single readings can be large; an effect the other way counts as inactive or inconclusive. Potency means the concentration at half of the fitted maximal effect.

SMILES | GLP-1R inv ag | GLP-1R agonist | TGFb inhibitor | S2 tox | ATXN2 expr inh | HepG2 tox
O=C(Cc1ccc(Cl)c(Cl)c1)Nc1ccccc1N1CCCC1 | 10µM* | 5% | ? | i | ? | -7%
O=C(CCc1c[nH]c2ccccc12)N1CCC(n2c(C3CCCO3)nc3cc(C(F)(F)F)ccc32)CC1 (stereo not given) | . | . | . | i | . | .
CC(C)Oc1ccc(Br)cc1/C=N\NC(N)=S | 3.2µM* | 0% | ? | i | -23% | -18%
CCCCNCCCOc1cccc(Cl)c1Cl | 7.9µM* | -1% | ? | i | ? | -39%
CCOc1ccccc1NS(=O)(=O)c1cc(-c2cnc(C3CC3)o2)ccc1C | ? | . | -25% | i | 5% | -49%
O=C(CN1CCN(S(=O)(=O)N2CCCCC2)CC1)Nc1ccc(Cl)c(Cl)c1 | 8.9µM* | 10% | ? | i | -25% | -33%
CCOc1cc(S(=O)(=O)N2CCN(CC)CC2)ccc1Cl | -3% | -3% | -12% | i | -23% | 3%
CC1(C)Cc2cccc(OCC(=O)N3CCN(c4cccc(C(F)(F)F)c4)CC3)c2O1 | 10µM* | 0% | ? | i | -10% | -27%
COc1cc(OC)cc(C2=Cc3ccc(OC)cc3C(CC(C)=O)N2c2ccc(C#CC3(N)CCCCC3)cc2)c1 (stereo not given) | ? | -15% | . | 18µM* | -16% | .
Cc1cc2ncc(-c3ccccc3)nc2cc1C | 0% | -1% | -20% | i | . | -12%
CCCOc1ccc(N2C(=O)CC(N(CCc3ccc(OC)c(OC)c3)C(=S)Nc3ccccc3)C2=O)cc1 (stereo not given) | 5.6µM* | -4% | -12% | ? | 2% | 9%
O=C(Nc1ccc(F)cc1F)N1CCN(c2ccc(Cl)c(Cl)c2)CC1 | 11µM* | . | ? | ? | 20µM* | -39%
Cc1ccc(N(Cc2cccs2)C(=O)c2ccccc2Cl)cc1 | ? | . | ? | ? | -9% | -10%
CCN1C(=O)C(CC(=O)NCCc2ccccc2)N(NC(=O)c2ccc(Br)cc2)C1=S (stereo not given) | 10µM* | -2% | -26% | ? | . | -30%
CCCCCCC(=O)Nc1ccc(C(=O)N/N=C/c2cccnc2)cc1 | -15% | -13% | -4% | i | 29% | -1%
COc1cc(OC)cc(-c2cc3nc(C)c(CCC(=O)O)c(C)n3n2)c1 | 11% | 6% | 0% | i | 0.71µM* | 0%
CCN(Cc1cc(=O)oc2cc(C)ccc12)c1ccccc1 | 10µM* | 7% | ? | i | -17% | -35%
CC1=C(C(=O)OCc2ccccc2)C(c2cccs2)N2C(=O)CCSC2=N1 (stereo not given) | 11µM* | 17% | -6% | i | -17% | 1%
O=C(NC1=NCCS1)C1COc2ccccc2O1 (stereo not given) | ? | -5% | 3% | i | 2.5µM* | -23%
CCc1cccc(CC)c1NC(=S)NCCc1c(C)[nH]c2ccc(C)cc12 | 7.9µM* | -1% | 13µM* | ? | 18µM* | -102%
Cc1nn(-c2cc(N3CCCCC3)ccc2N)c(=O)c2ccccc12 | 7% | 11% | -23% | i | 2% | 0%
CCCCS(=O)(=O)c1oc(-c2ccc(F)cc2)nc1S(=O)(=O)c1ccc(C)cc1 | ? | . | 4.5µM* | . | . | 3.5µM*
Cc1ccn(CC(=O)NC2CCCN(Cc3ccc(CC(C)C)cc3)C2)n1 (stereo not given) | ? | 7% | -16% | i | -29% | -18%
CC1CCN(c2nc(-c3ccncc3)nc3ccccc23)CC1 | 6.3µM* | 3% | ? | i | -20% | -37%
Cc1cccc(C)c1N1CCN(C(=O)c2ccc3c(c2)OCO3)CC1 | 10µM* | -2% | -15% | i | -1% | -23%
SMILES | GLP-1R inv ag | GLP-1R agonist | TGFb inhibitor | S2 tox | ATXN2 expr inh | HepG2 tox
O=C(CN(C(=O)c1ccc(Cl)cc1)C1CCCCC1)Nc1ccc(Cl)c([N+](=O)[O-])c1 | ? | 0% | ? | ? | ? | -27%
Oc1ccccc1/C=N/NC(=S)NC1CC2C=CC1C2 (stereo not given) | 7.9µM* | ? | ? | i | -37% | -161%
CN(C)C(=O)CCSC(SCCC(=O)O)c1cccc(/C=C/c2ccc3ccc(Cl)cc3n2)c1 (stereo not given) | . | 29% | . | . | . | .
Cc1onc(-c2ccccc2)c1C(=O)N/N=C/c1ccc([N+](=O)[O-])s1 | ? | -2% | ? | i | ? | 10µM*
CCCOc1ccc(NC(=O)CC2C(=O)N(c3cccc(OC)c3)C(=O)N2Cc2cccs2)cc1 (stereo not given) | ? | . | -35% | . | . | -24%
Cn1ncc(Cl)c1C(=O)Nc1ccncc1 | 19% | -9% | 6% | i | -3% | -22%
CS(=O)(=O)c1ncc(Cl)c(C(=O)N(Cc2ccc(Cl)cc2)Cc2ccco2)n1 | 8.9µM* | . | 5µM* | . | 5.6µM* | 3.2µM*
CCn1ncc(Br)c1C(=O)Nc1ccn(C23CC4CC(CC(C4)C2)C3)n1 | 7.9µM* | 15% | -14% | i | -7% | -14%
CCOc1ccccc1NC(=O)C1CCN(S(=O)(=O)c2cc(Br)cc3c2N(C(C)=O)CC3)CC1 | -7% | . | -3% | i | 14% | 10%
CN(C)c1ccc(/C=N\Nc2ccc([N+](=O)[O-])cc2[N+](=O)[O-])cc1Br | . | . | 20% | . | . | -9%
COc1cc2c(cc1NC(=O)C(C)Sc1ccc(C)cc1)oc1ccccc12 (stereo not given) | ? | 2% | -1% | i | -4% | -16%
COc1cc(NS(=O)(=O)c2cc(Br)cc3c2N(C(=O)C2CC2)CC3)cc(OC)c1 | ? | . | 2.2µM* | . | . | -23%
CCOc1ccccc1CNC(=O)Cn1nc(C)c2c(C)n(-c3ccc(C)cc3)nc2c1=O | ? | -3% | 5µM* | ? | . | -44%
Cc1ccc(-c2nnc3ccc(SCC(=O)c4ccccc4)nn23)cc1 | . | . | 8% | . | . | 11%
